In the library only some 7.1% were active in any assay of this set; here they are far more common.
M1 antag: antagonists of rat M1 muscarinic receptor; AID 628; CHO-M1 cells, Fluo-4 calcium, ACh EC80 antagonist mode; active compounds read low; actives 3.4% (n = 64,000); B-score at 10 µM; P08482;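 active = calcium fluorescence response, raw or row-and-column corrected B-score, differing from the plate sample mean either way at a set confidence level, mostly lower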
Cav32 inh: human Cav3.2 channel inhibition, primary screen; actives 4% (n = 100,000); B-score at 10 µM; O95180; Cav3.2-expressing cells, Fluo-4 calcium fluorescence FDSS; active compounds read low;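 active = single-dose well whose peak fluorescence ratio is a statistical outlier from its plate by either plate-standardised score or position-corrected B-score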
M1 agonist: agonists of M1 muscarinic receptor; CHO-M1 cells, Fluo-4 calcium fluorescence, agonist mode; active compounds read high; B-score at 10 µM; actives 3% (n = 64,000); AID 626;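 active = fluorescence rise, raw or as B-score row- and column-corrected plate score, outside the 99.7% band of its plate's samples, either direction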
Pyk2 oligo antag: Pyk2 (human) oligomerization antagonism | Q14289 | Q293 cells, Pyk2 FERM NanoBiT luminescence; active compounds read low | z-score (the deposit names both 25 µM and 10 µM) | actives 0.83% (n = 99,000) | AID 1347419;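 active = Z-score of -3 or lower, scaled per plate to the spread of control and sample wells; inactive = z-score above -3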;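 note: negative z-score means lost luminescence so less FERM oligomerization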
M1 antag confirm: confirmation of rat M1 muscarinic receptor antagonists; AID 677; CHO-M1 cells, Fluo-4 calcium, ACh EC80 antagonism; active compounds read low; actives 43% (n = 1,700); shares compounds with M1 antag; calcium response (max-min fluorescence) at 10 µM;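 active = calcium response below the same-plate mean of wells given acetylcholine alone at its 80%-effect dose, minus 3 SD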;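 note: raw fluorescence intensity difference in arbitrary instrument units and not normalized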
mGluR4 antag: selectivity test for M1 antagonists: human mGluR4 receptor; fluorescence response (max-min) at 10 µM; actives 0.9% (n = 1,700); CHO-mGluR4 calcium flux, Fluo-4 fluorescence, glutamate EC80; active compounds read low; shares compounds with M1 antag;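 active = fluorescence response below the plate's average for near-maximal glutamate wells, less 3 SD of those wells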;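 note: raw unnormalized fluorescence span taken in the window right after glutamate addition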
* marks the source's active call; other numbers are inactive results; / = no result given.

SMILES | M1 antag | Cav32 inh | M1 agonist | Pyk2 oligo antag | M1 antag confirm | mGluR4 antag
Cn1c(-c2ccc3c(c2)OCO3)cnc1NCc1ccc(Cl)cc1 | -6.6* | -2.8 | -0.64 | 0.37 | 358* | 230
O=S(=O)(c1cc(Cl)cc(Cl)c1)N1CCCC1c1nc2ccccc2s1 (centres undefined) | / | 0.77 | / | 1.8 | / | /
O=C1CC(c2ccc(Cl)cc2)CC(O)=C1C=NCc1ccc(Cl)c(Cl)c1 (centres undefined) | / | -0.078 | / | 0.72 | / | /
O=C(NCc1ccco1)C1c2ccccc2Oc2ccccc21 | -5.4* | / | -0.45 | 1.5 | 556 | 210
CCN1CCN(c2ccc(NC(=O)c3cccc4ncccc34)cc2)CC1 | -5.1* | -0.14 | -0.36 | 0 | 499 | 249
OC(C#CCN1CCCC1)c1ccccc1 (centres undefined) | -3* | 0.93 | 0.051 | 0.04 | 462 | 199
Cc1ccc2nc(SCC(=O)N3c4ccccc4CC3C)c(C)cc2c1 (centres undefined) | / | -2 | / | -0.98 | / | /
C=CCOn1c(=O)c(=O)n(OCc2ccccc2)c2ccccc21 | -2.6* | 1 | -0.28 | -0.75 | 632 | 256
CCCS(=O)(=O)N1CCC(C(=O)NCCN2CCC(Cc3ccccc3)CC2)CC1 | -4.6* | 0.26 | -0.61 | 0 | 467* | 233
CCN(CC)CCOc1cccc(C(C)C)c1 | -4.5* | -0.035 | -0.029 | 0.65 | 294* | 213
CCCOC(=O)C1=C(C)NC2=C(C(=O)CCC2)C1c1ccc(N(C)C)cc1 (centres undefined) | -8.2* | -0.32 | -1.5 | 0.17 | 248* | 253
O=C(Nc1cccnc1)c1ccc2c(c1)C(=O)N(Cc1cccnc1)C2=O | 0.89 | 0.029 | -0.71 | -1.3 | / | /
CCN(CC)CCOc1ccc(/C(=C(/Cl)c2ccccc2)c2ccccc2)cc1 | / | 2.2 | / | / | / | /
Cc1cccc(-n2c(CCCN3C(=O)c4ccccc4C3=O)nc3ccccc3c2=O)n1 | 0.26 | / | -0.25 | 0.02 | / | /
Cc1cc(=O)[nH]c(=S)n1-c1ccccc1 | -1.2* | -0.64 | -0.13 | 0.84 | 653 | 229
COc1ccc(C(=O)Nc2n[nH]c(-c3ccncc3)n2)cc1 | / | 1.7 | / | 0.65 | / | /
CCCn1cnc2c1c(=O)n(CCCCC(C)=O)c(=O)n2C | / | -0.019 | / | / | / | /
O=C1CCSc2ccc(Cl)cc2N1Cc1cccc(Cl)c1 | / | -3.4 | / | -0.97 | / | /
COc1ccccc1NC(=O)c1ccc(-n2cccn2)nc1 | / | -0.38 | / | -0.72 | / | /
Cc1cc(NC(=O)CN2CCN(Cc3ccccc3)CC2)nc2c1c(=O)oc1ccccc12 | -2.4* | / | -0.76 | / | 499 | 204
O=c1[nH]c2c(s1)C(c1ccco1)C1C3CCC(C3)C1S2 (centres undefined) | -0.9 | -1.6 | -0.62 | 0.48 | / | /
CCc1cc2c(=O)c(-c3nc4ccccc4[nH]3)coc2cc1OC(=O)N1CCOCC1 | -0.69 | / | -0.11 | -2.6 | / | /
CC(NC(=O)c1ccc(Cn2cc([N+](=O)[O-])cn2)o1)c1ccccc1 (centres undefined) | / | 0.56 | / | 0.17 | / | /
CN(CCCn1c(=S)[nH]c2ncccc2c1=O)Cc1ccccc1 | -3.3* | 0.26 | -1.1 | 0.6 | 471 | 221
CCn1c(SCC(=O)O)nnc1C1CCCCC1 | -4.7* | -0.49 | -0.82 | 0.63 | 562 | 178
SMILES | M1 antag | Cav32 inh | M1 agonist | Pyk2 oligo antag | M1 antag confirm | mGluR4 antag
CCN1CCN(c2ncc(C(=O)Nc3c(F)cc(F)cc3Br)c3ccccc23)CC1 | -10* | 2.2 | -1.6 | -1 | 201* | 198
COc1ccc(N=C2C(=O)Nc3ccccc32)cc1 | -4.4* | -0.025 | 1.7 | -0.5 | 700 | 197
Cc1c(NC2=C(Cl)C(=O)N(c3ccccc3)C2=O)c(=O)n(-c2ccccc2)n1C | -6.3* | -0.32 | -0.36 | -0.48 | 151* | 195
O=C1CC2(CCCCC2)Oc2ccc(Cl)cc21 | / | 0.97 | / | / | / | /
O=C(NCCc1c[nH]c2ccccc12)[C@@H]1C[C@H]1[C@@H](NP(=O)(c1ccccc1)c1ccccc1)c1ccccc1 | / | -3.9 | / | / | / | /
CCCc1cc(C(=O)NCC(C)C)no1 | -0.33 | 0.95 | -0.61 | / | / | /
COc1ccc(S(=O)(=O)N(CC(=O)O)Cc2ccccc2)cc1OC | -18* | 0.76 | -1.4 | 0.06 | 643 | 197
CCN(C1CCCCC1)S(=O)(=O)c1cc(C)ccc1OC | 0.23 | -3.2 | -0.61 | -1.2 | / | /
C/C(N)=C(/C#N)C(=O)CSc1nnnn1-c1ccc(C)cc1C | 0.68 | -0.23 | 0.56 | -0.71 | / | /
CC(C)(C)OC(=O)N1CCC[C@H]1C(=O)NCC1CCC(C(=O)O)CC1 (some centres undefined) | -0.087 | -1.8 | 0.05 | 0.13 | / | /
COc1cccc(C(=O)N(CN2CCCC2=O)c2cc(C)on2)c1 | -3.4* | 0.015 | -0.43 | -0.46 | 545 | 190
COC(=O)C(NNc1ccccc1)(NC(=O)c1cccc(F)c1)C(F)(F)F (centres undefined) | / | -0.7 | / | 1 | / | /
O=C(C1CCC1)N1CCc2cc(S(=O)(=O)NC3CCCC3)ccc21 | -15* | 0.0042 | -0.95 | 0.95 | 580 | 209
COc1cc2c(=O)n(Cc3ccccc3)c(=O)n(CC(=O)C(C)(C)C)c2cc1OC | -2.1* | / | 0.37 | / | 450 | 210
O=C(CSc1ncn[nH]1)N1CCN(c2nnc(-c3ccccc3)c3ccccc23)CC1 | -2.9* | 0.82 | 0.003 | 1.9 | 497* | 208
COCCn1c(-c2ccc(OC(F)(F)C(F)C(F)(F)F)cc2)nc2c1c(=O)[nH]c(=O)n2CC(C)C (centres undefined) | / | -0.49 | / | -0.55 | / | /
Cc1ccc2nc(-c3ccc4c(c3)OCCO4)cc(C(=O)O)c2c1 | 0.4 | 0.43 | 0.73 | -0.42 | / | /
O=C(NCCN1CCCC1)c1ccc2c(c1)N(Cc1ccc(F)cc1)C(=O)c1ccccc1S2=O (centres undefined) | -1.1* | -1.4 | 0.013 | / | 505 | 244
CCN1CCCC1CNCc1ccc(Cl)cc1Cl (centres undefined) | -3.1* | / | -0.26 | 0.14 | 529* | 231
O=C(CN1C(=O)c2ccccc2C1=O)N1CCN(c2nnc(-c3ccccc3)c3ccccc23)CC1 | -0.057 | 0.032 | -0.91 | 0.53 | / | /
COc1ccc(CNC(=O)c2ccc(NC(=O)C3CCCO3)cc2)cc1 (centres undefined) | -0.17 | 0.13 | 1.5 | -0.12 | / | /
CCCCCCC1C(C#N)=C(N)OC2=C1C(=O)CCC2 (centres undefined) | -2.3* | -1.4 | -0.3 | / | 434* | 236
COC(=O)c1ccc(Cl)c(NC(=O)c2ccc(-c3ccccc3)cc2)c1 | / | 0.89 | / | / | / | /
Oc1c(C=NCc2ccc(F)cc2)[nH]c2ccc(Br)c(Cl)c12 | / | -3.5 | / | / | / | /
CCN1CCN(Cc2ccc(NC(=O)CC3Oc4ccc(C)cc4NC3=O)cc2)CC1 (centres undefined) | -3.9* | 0.52 | -0.37 | / | 335* | 221
Nc1nc(CN2CCOCC2)cs1 | -0.83* | 0.084 | -0.013 | 0.25 | 555 | 261
Cc1cccnc1NC(=O)Nc1cccs1 | / | -0.5 | / | -0.44 | / | /

Source: PubChem BioAssay
